Results as given in PubChem BioAssay (NCATS).
The other results are listed elsewhere or left out. Records with an inconclusive call do not appear. Activity calls are given as the source filed them. Calls follow the shape of the dose curve; as a rule, active = well fitted inhibition curve with a large enough effect; inconclusive = small, poorly fitted or top-dose-only effect; inactive = no such curve, though single readings can be large or run the other way.

target: Phosphoglycerate kinase, glycosomal (Trypanosoma brucei brucei) (UniProt P07378); test: qHTS for inhibitors of Phosphogylcerate Kinase: Hit Validation Screen (AID 686980); settings: TbPGK coupled GAPDH assay, Kinase-Glo luminescence; also: nearly all actives have a fitted effect of over 65% in size
Source text: Several species of the Trypanosomatidae family of parasitic protozoans cause a spectrum of diseases throughout the tropical and subtropical world. Sleeping sickness, caused by two subspecies of Trypanosoma brucei, is endemic to areas of sub-Saharan Africa, while Chagas disease, a manifestation of Trypanosoma cruzi infection, is prevalent throughout Central and South America. In addition, many species of Leishmania are responsible for a range of cutaneous and visceral diseases, causing ulcers, destructive lesions and kalaazar, a lethal infection of the viscera. Collectively, these organisms infect 30 million people worldwide (~500 million live in endemic areas), and account for ~130,000 deaths annually. Given their debilitating and prevalent nature, trypanosomatid parasites impose a heavy medical, economic and social burden on entire populations, primarily in the developing world. The problem is further exacerbated by the fact that existing treatments have progressed little in the past 50 years, and current drugs show high toxicity and poor efficacy. […] Blood-stream stages of T. brucei are entirely dependent on glycolysis as a source of ATP, and the tricarboxylic acid cycle and oxidative phosphorylation are both repressed. Glycolysis in axenically cultured T. cruzi, representing the intracellular pathogenic stage, is also essential for these parasites. […] Previous studies have shown that the glycolytic enzyme, phosphoglycerate kinase (PGK), is a viable target for drugs to kill these parasites. […] NIH Molecular Libraries Probe Production Network [MLPCN] NIH Chemical Genomics Center [NCGC] MLPCN Grant: R03 MH093212 PI Name: Malcolm Walkinshaw, University of Edinburgh
3ul of substrate/PGK buffer (columns 1,2,5-48) are dispensed into Greiner white solid bottom 1536-well assay plates; columns 3-4 receive only TEA buffer as 0x PGK controls. Compounds are then transferred via Kalypsys pin tool equipped with 1536-pin array (10nl slotted pins, V&P Scientific, San Diego, CA). Following addition of compound, 1ul of GAPDH (100nM final concentration, all columns) is added to initiate the reaction (this upstream coupling enzyme is necessary for in-well production of PGK substrate, 1,3-bisphosphoglycerate (1,3-BPG), which is unstable and not commercially available). The plates are then incubated at room temperature for 60 minutes. Kinase-Glo Plus reagent is added (2ul) and plates incubated for 10 minutes, before being transferred to a ViewLux high-throughput CCD imager (PerkinElmer) wherein single end-point measurements of luminescence are acquired using a clear filter. All reagents are diluted in an assay buffer consisting of 100mM TEA (pH 7.6), 5mM MgCl2 and 0.01% Tween-20.
Potency is read from the fitted curve at half-maximal effect.

Sequence of Phosphoglycerate kinase, glycosomal (Trypanosoma brucei brucei) (P07378 whole entry, looked up): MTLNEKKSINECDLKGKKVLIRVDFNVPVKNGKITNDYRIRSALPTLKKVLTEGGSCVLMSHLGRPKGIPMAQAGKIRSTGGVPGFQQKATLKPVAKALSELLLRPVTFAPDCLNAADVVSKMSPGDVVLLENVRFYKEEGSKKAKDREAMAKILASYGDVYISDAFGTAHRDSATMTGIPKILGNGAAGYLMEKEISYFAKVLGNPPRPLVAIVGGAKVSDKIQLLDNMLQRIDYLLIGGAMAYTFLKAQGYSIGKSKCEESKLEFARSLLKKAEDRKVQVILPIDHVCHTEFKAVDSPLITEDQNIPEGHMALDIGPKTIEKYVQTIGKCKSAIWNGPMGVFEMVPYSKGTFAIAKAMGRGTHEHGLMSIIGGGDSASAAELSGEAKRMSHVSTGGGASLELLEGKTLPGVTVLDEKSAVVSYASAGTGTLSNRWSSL

Potency, active:
Cc1ccc(C(=O)O)cc1-c1ccc(/C=C2\SC(=O)N(CC(=O)Nc3ccc4c(c3)OCO4)C2=O)o1 8.19 µM, Cc1ccc(-c2nc(SCc3ccc(Br)cc3)n3[nH]c(=O)cc3n2)cc1 9.19 µM, COCCCn1c(Cc2csc(Nc3cccc(Cl)c3)n2)nnc1SCC(=O)OC1CCCCC1 9.19 µM, C=CCn1c(C)cc(C2=NNC(=NCC)SC2)c1C 11.6 µM, O=C1/C(=C/c2cccs2)CCc2ccccc21 14.6 µM, C=CC1=C(C(=O)O)N2C(=O)[C@@H](NC(=O)/C(=N/OCC(=O)O)c3csc(N)n3)[C@H]2SC1 0.116 µM, COc1ccc(Cl)cc1NC(=O)CCS(=O)(=O)c1ccc(Br)cc1 5.17 µM, O=C(CSc1nc2ccccc2c(=O)[nH]1)Nc1nc(-c2ccc(Br)cc2)cs1 4.11 µM, Cc1c(CC(=O)N2CCN(C(=O)C3COc4ccccc4O3)CC2)c(=O)oc2c(O)c(O)ccc12 (configuration not stated) 2.59 µM, Cc1nonc1C(=O)N/N=C/c1ccc(O)cc1 5.8 µM, Cc1ccnc(NC(=O)c2ccoc2C)c1 14.6 µM, O=C(Oc1ccc(-c2nc(-c3ccccn3)no2)cc1)c1ccccc1 16.3 µM
